For orientation: inhibition means the relative decrease from the control value, in per cent.

Molecules are shown by their SMILES. Out of some 360,000 compounds screened, about 3,900 (1.1%) were called active. The sample holds actives, similar compounds and a random draw of the others, so the mix is not that of the screen. A number with no mark means an inactive call.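 How the source made its calls: active means mean replicate inhibition score of at least 50 and every replicate individually at or above 50; inconclusive means only one of the two criteria met; inactive means mean below 50 and not all replicates reaching 50.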

This test in a line: blockers of JRFL envelope-mediated fusion – HeLa-JRFL effector, CEM21 target cells, luciferase, primary screen (AID 651610).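 Further: 0% = plate neutral controls and 100% = maraviroc near 300 nM.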 The conditions noted are these: HeLa-JRFL Env/CEM21 cell fusion, active compounds read high; at 16.7 µM unless noted.
For the compound `CCC(=O)N(C)C[C@@H]1Oc2cc(C#Cc3cccnc3)ccc2S(=O)(=O)N([C@H](C)CO)C[C@@H]1C`, the inhibition was 19.7%.

In the case of `CO[C@H]1CN(C)C(=O)c2cc(NC(=O)C3CC3)ccc2OC[C@@H](C)N(CCc2ccccc2)C[C@H]1C`, the inhibition was -0.128%.

For the compound `C[C@H](NC(=O)C[C@H]1CC[C@H]2[C@@H](COC[C@H](O)CN2C(=O)Nc2cccc(Cl)c2)O1)c1ccccc1`, the inhibition is -9.13%.

As to `COc1ccc(CCNC(=O)CS(=O)(=O)Cc2nc(-c3ccc(C)cc3)oc2C)cc1OC`, the inhibition is 9.54% [at 12.3 µM].

Consider `CC(=O)Nc1ccc(NS(=O)(=O)c2ccc3c(c2)NC(=O)CC(=O)N3)cc1`, for which the inhibition was -3.1% [at 12.3 µM].

Turning to `CC(C)c1cn(CC[C@@H]2CC[C@@H](NC(=O)C3CC3)[C@H](CO)O2)nn1`, the inhibition was 7.45%.

Turning to `NC(=O)c1sc2nc3c(c(-c4ccccc4)c2c1N)CCC3`, the inhibition is 103% [at 12.3 µM] (active).

As to `CO[C@H]1CN(C)C(=O)c2cc(NC(=O)NC(C)C)ccc2OC[C@@H](C)NC[C@@H]1C`, the inhibition was -14%.

Turning to `COc1ccc(CNC(=O)C[C@H]2CC[C@H](NC(=O)Nc3ccc4c(c3)OCO4)[C@H](CO)O2)cc1`, the inhibition was 15.7%.

For `COCC#Cc1cnc2c(c1)C(=O)N([C@@H](C)CO)C[C@@H](C)[C@@H](CN(C)C(=O)Nc1ccccc1OC)O2`, the inhibition was 2.09%.

Consider `CC1(C(=O)NCc2ccc3c(c2)OCO3)CCN1C(=O)Cc1cccc2ccccc12` (centres undefined), for which the inhibition is -2.06% [at 12.3 µM].

As for `COC(=O)C[C@H]1CC[C@H](NC(=O)c2ccccc2)[C@@H](CO)O1`, the inhibition was -4.18%.

As to `COc1ccc(CNC(=O)c2ccc(-c3cccnc3)c3ccoc23)cc1OC`, the inhibition is 55.1% [at 12.3 µM] (active).

On to `O=C(COC(=O)c1ccc(Cl)nc1)NCc1cccs1`, for which the inhibition was 13.8% [at 12.3 µM].

Take `COc1cccc(Nc2nc(N)c([N+](=O)[O-])c(NCc3ccco3)n2)c1`: the inhibition is 56.2% [at 12.3 µM] (active).

Take `O=C1[C@H]2[C@@H](c3ccc(Cl)cc3)N3C(=O)N(c4cccc(F)c4)C(=O)[C@@]3(Cc3ccccc3)[C@H]2C(=O)N1C1CCCCC1`: the inhibition is 1.92% [at 12.3 µM].

With `C[C@@H]1NC(=O)[C@@]2(C)[C@@H](c3ccccc3)[C@H]3COc4ccccc4[C@@H]3N2C1=O`, the inhibition is 1% [at 12.3 µM].

For the compound `C[C@@H]1CN([C@@H](C)CO)C(=O)Cc2cc(NS(=O)(=O)c3ccc(Cl)cc3)ccc2O[C@H]1CN(C)Cc1ccc(C(F)(F)F)cc1`, the inhibition was 77.5% (active).

For `Clc1ccc2c(c1)C1=C(C(c3ccncc3)O2)C(c2ccc(Br)cc2)n2ncnc2N1` (centres undefined), the inhibition is 74.5% [at 12.3 µM] (active).

Take `COC(=O)[C@]1(Cc2ccccc2)N[C@H](CN(C)S(=O)(=O)c2ccc(OC(F)(F)F)cc2)[C@@H]2C(=O)N(Cc3ccccc3)C(=O)[C@@H]21`: the inhibition was 48.1% [at 12.3 µM].

On to `C[C@@H]1CCCCO[C@H](CN(C)C(=O)C2CCCCC2)[C@@H](C)CN([C@H](C)CO)C(=O)c2cc(NC(=O)C3CCCCC3)ccc2O1`, for which the inhibition is 13.6%.

Turning to `CC(C)OCCCNc1nc2c(c(=O)n(Cc3ccccc3F)c(=O)n2C)n1C`, the inhibition is 4.04% [at 12.3 µM].

With `CN1CCN(C(=O)C[C@H]2CC[C@@H](NC(=O)c3ccc4c(c3)OCO4)[C@H](CO)O2)CC1`, the inhibition is -2.25%.

Take `CCC(CC)COC(=O)C1=C(C)NC(=O)NC1c1ccc([N+](=O)[O-])cc1` (centres undefined): the inhibition is 29.9% [at 12.3 µM].

As for `COCC#Cc1ccc2c(c1)O[C@H](CN(C)C(=O)C1CCOCC1)[C@@H](C)CN([C@@H](C)CO)S2(=O)=O`, the inhibition was -8.26%.

As for `CCOC(=O)C1=C(CN2CCc3ccccc32)NC(=O)NC1c1ccc(Cl)cc1` (centres undefined), the inhibition was 58% [at 12.3 µM] (active).

For the compound `CCCCCCOc1ccc(OC(=O)c2cccnc2)cc1`, the inhibition is 58.2% [at 12.3 µM] (active).

As for `CNc1nc(Nc2ccc(C)c(Cl)c2)nc(N)c1[N+](=O)[O-]`, the inhibition is 17.7% [at 12.3 µM].

In the case of `CC(=O)c1ccc(S(=O)(=O)N2CCC3(CC2)OCCO3)cc1`, the inhibition is -7.27% [at 12.3 µM].

On to `CCN(CC)CCN(C(=O)c1ccc(N2C(=O)CCC2=O)cc1)c1nc2cc3c(cc2s1)OCO3`, for which the inhibition was 13.5% [at 12.3 µM].

With `CC(C)NC(=O)N[C@@H]1CC[C@H](CC(=O)NCCN2CCCC2)O[C@@H]1CO`, the inhibition was 20.3%.

For `C[C@@H]1CCCCO[C@H](CN(C)C(=O)Nc2ccccc2)[C@H](C)CN([C@@H](C)CO)C(=O)c2cc(N(C)C)ccc2O1`, the inhibition was -23.9%.

Turning to `CO[C@@H]1CN(C)C(=O)c2ccc(NC(=O)c3ccc(F)cc3)cc2OC[C@H](C)NC[C@@H]1C`, the inhibition is -0.21%.

Turning to `CO[C@H]1CN(C)C(=O)c2ccc(NC(C)=O)cc2OC[C@@H](C)N(C(=O)c2ccccn2)C[C@@H]1C`, the inhibition was 4.28%.

As for `O=C(CN1CCOCC1)N[C@H]1CC[C@@H](CCNS(=O)(=O)c2ccccc2F)O[C@H]1CO`, the inhibition was 21.8%.

In the case of `CCCNC(=O)N1CCC2(CC1)CN(C(=O)CN1CCOCC1)[C@H](CO)c1[nH]c3cc(OC)ccc3c12`, the inhibition was -5.75%.

As for `COc1ccc(C(CNC(=O)c2ccc(NS(=O)(=O)c3ccc(F)c(C)c3)cc2)N(C)C)cc1` (centres undefined), the inhibition was -1.84% [at 12.3 µM].

Turning to `C[C@H]1CN([C@@H](C)CO)C(=O)c2cccc(NC(=O)Nc3ccc(C(F)(F)F)cc3)c2O[C@H]1CN(C)S(=O)(=O)c1ccccc1`, the inhibition was 69.3% (active).

On to `Cc1noc(C)c1-c1ccc(C(=O)NCc2ccncc2)c2occc12`, for which the inhibition is -7.55% [at 12.3 µM].

For the compound `CSCCC(NC(=O)c1ccccc1)C(=O)N1CCN(Cc2ccc(Cl)cc2)CC1` (centres undefined), the inhibition is 11.5% [at 12.3 µM].

On to `CC[C@@]12C(=O)N(c3ccccc3)C(=O)N1[C@H](c1ccc(Br)cc1)[C@@H]1C(=O)N(C(C)(C)C)C(=O)[C@@H]12`, for which the inhibition was 59.8% [at 12.3 µM] (active).

With `O=C(CNS(=O)(=O)c1cccc(C(F)(F)F)c1)Nc1ccccc1F`, the inhibition was -11.7% [at 12.3 µM].

As for `Cc1noc(C)c1NC(=O)N(C)C[C@@H]1Oc2ccc(NS(=O)(=O)c3ccc(F)cc3)cc2CC(=O)N([C@@H](C)CO)C[C@H]1C`, the inhibition is -12%.

As to `COc1ccc(C(CCNCc2ccccc2F)c2ccc(F)cc2)cc1` (centres undefined), the inhibition was -1.51% [at 12.3 µM].

`COc1cccc(S(=O)(=O)N[C@H]2CC[C@@H](CCN)O[C@H]2CO)c1`: the inhibition was -38.7%.

`O=C(COc1ccccc1Cl)N1N=C(c2cccs2)CC1c1ccco1` (centres undefined): the inhibition is -7.8% [at 12.3 µM].

Take `C[C@@H]1CN([C@@H](C)CO)C(=O)c2cc(NS(=O)(=O)c3cccs3)ccc2O[C@H]1CN(C)CC1CCCCC1`: the inhibition was -17.2%.

With `O=C(Nc1cc(Cl)cc(Cl)c1)N[C@H]1CC[C@@H](CCNS(=O)(=O)c2cccc(F)c2)O[C@H]1CO`, the inhibition was 0.313%.

Regarding `CCCCCCCCN1C(=O)[C@@H](CC(=O)NCc2ccccc2)C[C@@]2(C(=O)OC)C1=C[C@H](C(C)(C)C)O[C@@H]2C`, the inhibition is 64.7% [at 12.3 µM] (active).

As to `C[C@@H]1CN([C@@H](C)CO)C(=O)c2cc(NS(=O)(=O)c3cn(C)cn3)ccc2O[C@@H](C)CCCCO[C@H]1CN(C)S(=O)(=O)c1cn(C)cn1`, the inhibition was 2.07%.

`C[C@@H]1CCCCO[C@@H](CN(C)Cc2ccncc2)[C@H](C)CN([C@H](C)CO)C(=O)c2cc(NC(=O)NC3CCCCC3)ccc2O1`: the inhibition was 10.4%.

For the compound `O=C(N[C@H]1CC[C@@H](CCNS(=O)(=O)c2cccc(Cl)c2)O[C@@H]1CO)c1ccccc1`, the inhibition was 12.1%.

Consider `C[C@@H]1CCCCO[C@H](CN(C)C)[C@H](C)CN([C@@H](C)CO)C(=O)c2cc(NS(=O)(=O)c3ccccc3)ccc2O1`, for which the inhibition is 19.2%.

Consider `O=C(C[C@@H]1C[C@@H]2c3cc(NS(=O)(=O)c4ccc(F)cc4)ccc3O[C@@H]2[C@H](CO)O1)NCc1ccccc1F`, for which the inhibition is 90.3% (active).

As for `Nc1nc2n(n1)C(c1ccco1)CC(c1ccc(Cl)c(Cl)c1)N2` (centres undefined), the inhibition is -24.3% [at 12.3 µM].

Take `C[C@@H]1CN([C@H](C)CO)C(=O)c2ccccc2-c2ccccc2CO[C@H]1CN(C)S(=O)(=O)c1ccsc1`: the inhibition is 15.4%.

Consider `Cc1ccc(S(=O)(=O)Nc2ccc3c(c2)C(=O)N([C@@H](C)CO)C[C@@H](C)[C@@H](CN(C)Cc2ccc(C(F)(F)F)cc2)OCCCC[C@@H](C)O3)cc1`, for which the inhibition was 79.2% (active).

Regarding `C[C@H](CO)N1C[C@H](C)[C@@H](CN(C)CC2CCOCC2)Oc2ncc(C#Cc3ccc(F)cc3)cc2C1=O`, the inhibition was 7.54%.

For `COC(=O)[C@]12C[C@H](CC(=O)NCc3ccccc3)C(=O)N(CCC3=CCCCC3)C1=C[C@H](C(C)(C)C)O[C@@H]2C`, the inhibition is 67.5% [at 12.3 µM] (active).

In the case of `CC(=O)c1ccc(S(=O)(=O)N2CCN(C(=O)/C=C/c3ccc4ccccc4n3)CC2)cc1`, the inhibition is 21.1% [at 12.3 µM].

With `CCCCn1nc(C(=O)Nc2ccc(S(=O)(=O)Nc3ncccn3)cc2)c2ccccc2c1=O`, the inhibition was 3.69% [at 12.3 µM].

For `Cc1ccc(S(=O)(=O)Nc2ccc3c(c2)C(=O)N([C@H](C)CO)C[C@@H](C)[C@@H](CN(C)S(C)(=O)=O)OCCCC[C@@H](C)O3)cc1`, the inhibition is -1.67%.

Turning to `Cc1ccc(CC2(C)C(=O)Nc3ccc(OC(F)(F)F)cc32)cc1` (centres undefined), the inhibition is 10.5% [at 12.3 µM].

Take `C[C@H]1CN([C@@H](C)CO)C(=O)Cc2cc(NC(=O)C3CC3)ccc2O[C@@H]1CN(C)C(=O)NC1CCCCC1`: the inhibition was 2.31%.

In the case of `CCOC(=O)c1c(NC(=O)CSc2cn(CC)c3ccccc23)sc2c1CCC2`, the inhibition was 40.8% [at 12.3 µM].

For the compound `COc1ccc(CCNC(=O)C2CCCN(Cc3nc(-c4cccc(Cl)c4)oc3C)C2)cc1OC` (centres undefined), the inhibition is 81.2% [at 12.3 µM] (active).

Take `c1ccc2c(c1)OCC(CNc1ncnc3nc[nH]c13)O2` (centres undefined): the inhibition was 72.9% [at 12.3 µM] (active).

Take `C[C@@H]1CN([C@@H](C)CO)C(=O)c2cc(NC(=O)Cc3ccccc3)ccc2O[C@@H]1CN(C)S(=O)(=O)c1ccccc1`: the inhibition is -22.1%.

On to `C[C@H](CO)N1C[C@H](C)[C@@H](CN(C)C(=O)Nc2ccc3c(c2)OCO3)OCCCC[C@H](C)Oc2ccc(NC(=O)Nc3ccc4c(c3)OCO4)cc2C1=O`, for which the inhibition is -2.35%.

Take `COc1ccc(CCN2C(=O)N(c3ccc(OC)cc3)C(=O)C2CC(=O)Nc2ccc(OC)cc2)cc1` (centres undefined): the inhibition is 9.15% [at 12.3 µM].

For the compound `CN1CCN(C(=O)C[C@H]2C[C@@H]3c4cc(NC(=O)Nc5ccc(C(F)(F)F)cc5)ccc4O[C@@H]3[C@H](CO)O2)CC1`, the inhibition was 7.48%.

Take `CCCCNC(=O)N(O)C1N(/N=C/c2ccccc2O)C(=S)SC1(C)C` (centres undefined): the inhibition is 89.7% [at 12.3 µM] (active).

Consider `Cc1ccc(S(=O)(=O)N(C)C[C@@H]2Oc3ccc(NC(=O)Cc4ccccc4)cc3CC(=O)N([C@H](C)CO)C[C@H]2C)cc1`, for which the inhibition is 14.2%.

For the compound `C[C@@H]1CCCCO[C@@H](CN(C)Cc2ccc3c(c2)OCO3)[C@@H](C)CN([C@@H](C)CO)C(=O)c2cc(NC(=O)C3CCCCC3)ccc2O1`, the inhibition is -19.5%.

Values taken from PubChem BioAssay AID651610 (Broad Institute, 2012).
